Results from a collection of fitness landscapes (doi:10.1016/j.celrep.2020.107928).
The full ranking holds about 81,000 sequences; the median of “one-hybrid fitness for binding NBS DNA” is about -0.1, and the highest 2% start at about 0.36. Many of the other results were omitted from the sample, so the highest values are more common in it than they were.

B1: Caulobacter ParB omega fusion; a variant is named by its letters at X, in order, B8GW30 (parent)
chain: MESVVVGEPGMSEGRRGLGRGLSALLGEVDAAPAQAPGEQLGGSREAPIEILQRNPDQPRRTFREEDLEDLSNSIREKGVLQPILVRPSPDTAGEYQIVAGERAWRAAQRAGLKTVPIMVRELDDLAVLEIGIIENVQRADLNVLEEALSYKVLMEKFERTQENIAQTIGKSXSHVANXMRLLXLPDEVQSYLVSGELTAXHARAIAAAADPVALAKQIIEGGLSVRETEALARKAPNLSAGKSKGGRPPRVKDTDTQALESDLSSVLGLDVSIDHRGSTGTLTITYATLEQLDDLCNRLTRGI

Variants of: B1
Experiment: one-hybrid fitness for binding NBS DNA (the Noc-binding site; scaled: cognate 1, non-cognate 0); higher = stronger binding
Settings: with NBS DNA site
Method in brief: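 Caulobacter ParB libraries with four specificity codons randomised were screened by bacterial one-hybrid selection in the E. coli USO strain, using a HIS3 reporter whose site lies 19 bp from the promoter. Selection ran for 48 hours at 37°C on M9 lacking histidine, with 0.1 mM IPTG and 5 mM 3-AT. Plasmids were Illumina-sequenced before and after selection, three replicate libraries were pooled, and variants with under 10 reads were dropped. Fitness is the log change in each variant's read ratio to wild type, rescaled against the cognate and non-cognate sites.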

Variant	one-hybrid fitness for binding NBS DNA
QMDM	≤ 0.2
QRRM	0.589
QSYM	≤ 0.2
QRYM	0.353
QRWM	0.254
QMRM	0.45
QSDM	≤ 0.2
QSRM	0.402
QMYM	≤ 0.2
PHEA	≤ 0.2
DNPI	≤ 0.2
NRHT	≤ 0.2
QPET	≤ 0.2
QTEH	≤ 0.2
NRGT	≤ 0.2
DRHT	≤ 0.2
QRHT	0.789
QTET	0.439
DRGT	≤ 0.2
QRDT	0.671
QRGT	0.822
LHGL	≤ 0.2
SEHS	≤ 0.2
AWHA	≤ 0.2

Variant	one-hybrid fitness for binding NBS DNA
AGPD	≤ 0.2
CCAY	≤ 0.2
GPLH	≤ 0.2
DGTS	≤ 0.2
QSET	0.253
QRYT	0.744
DRNT	≤ 0.2
QRET	0.603
QCET	0.352
QRWT	0.707
QRWG	≤ 0.2
QRWF	≤ 0.2
QRNT	0.822
QWNT	≤ 0.2
DPRH	≤ 0.2
TCSP	≤ 0.2
EGGL	≤ 0.2
QSFQ	≤ 0.2
PGPS	≤ 0.2
LKHN	≤ 0.2
PPQT	≤ 0.2
VKFG	≤ 0.2
DVTN	≤ 0.2
TRRA	0.25

Variant	one-hybrid fitness for binding NBS DNA
LSWG	≤ 0.2
KASG	≤ 0.2
PNWS	≤ 0.2
ISHA	≤ 0.2
TEKA	≤ 0.2
QKET	0.391
QRLT	0.731
QRRT	0.863
QKEH	≤ 0.2
QFRT	0.309
QILT	0.236
DRCT	≤ 0.2
QRLM	0.322
QKES	0.275
QRRE	0.346
QRCT	0.806
QACT	0.363
TPVD	≤ 0.2
FWLS	≤ 0.2
STAF	≤ 0.2
DGKR	≤ 0.2
RSDQ	≤ 0.2
NRPR	≤ 0.2
VFEC	≤ 0.2

Variant	one-hybrid fitness for binding NBS DNA
SCLN	≤ 0.2
QRST	0.772
QIQT	0.283
QRQT	0.755
DRQT	≤ 0.2
NRST	≤ 0.2
QFST	≤ 0.2
TYAY	≤ 0.2
MPCT	≤ 0.2
SIMW	≤ 0.2
VASM	≤ 0.2
GSLP	≤ 0.2
QIRD	≤ 0.2
QIRP	≤ 0.2
QIRS	0.539
QIYS	0.27
QIIS	≤ 0.2
QIRH	0.44
RWRF	≤ 0.2
LTWA	≤ 0.2
KKKG	≤ 0.2
AEER	≤ 0.2
QCKT	0.778
QIVT	0.236

Variant	one-hybrid fitness for binding NBS DNA
QLKT	0.673
QWKT	0.25
QIKT	0.574
QPKT	0.201
QLVT	0.276
QAVT	0.296
QAKT	0.692
LDLK	≤ 0.2
AVEL	≤ 0.2
SLSN	≤ 0.2
QSKT	0.699
QHVT	0.327
QHIT	0.349
QHKT	0.732
QFKT	0.388
QSVT	0.328
QFVT	≤ 0.2
QFYT	≤ 0.2
QEKT	≤ 0.2
WSSW	≤ 0.2
LFHV	≤ 0.2
YELS	≤ 0.2
IALF	≤ 0.2
ESMD	≤ 0.2

Variant	one-hybrid fitness for binding NBS DNA
RSFQ	≤ 0.2
RRDN	≤ 0.2
RRNP	≤ 0.2
RRNN	0.493
RRND	≤ 0.2
RCNN	≤ 0.2
RRDH	0.371
RCDH	≤ 0.2
RRNH	0.63
ANST	≤ 0.2
CRRH	≤ 0.2
RNTT	0.215
DAPG	≤ 0.2
GCTC	≤ 0.2
QTHI	0.228
QNEM	≤ 0.2
WTRW	≤ 0.2
TLWY	≤ 0.2
RRFQ	0.267
RRAF	≤ 0.2
RRFT	0.777
RRAC	0.328
RRFG	0.279
RRAT	0.782

Variant	one-hybrid fitness for binding NBS DNA
SIPE	≤ 0.2
IQKV	≤ 0.2
PDCE	≤ 0.2
FSMS	≤ 0.2
QQNP	≤ 0.2
QQDT	0.428
QQNN	0.231
QQDF	≤ 0.2
KQDT	≤ 0.2
QQNT	0.596
VNKV	≤ 0.2
GVQT	≤ 0.2
RNWC	≤ 0.2
AVGK	≤ 0.2
QTYA	0.427
QPNA	≤ 0.2
QTLA	0.329
QLHA	≤ 0.2
QTHA	0.441
QSNA	0.308
QWGA	≤ 0.2
QTGA	0.466
QTPA	≤ 0.2
QMGA	0.253

Variant	one-hybrid fitness for binding NBS DNA
QHHA	0.238
QCNA	0.369
LHCQ	≤ 0.2
VMLE	≤ 0.2
LRND	≤ 0.2
AEHT	≤ 0.2
QASA	≤ 0.2
QDQA	≤ 0.2
QCCA	0.326
QTSA	0.397
QTAA	0.44
QTFA	0.301
QTQA	0.432
QTCA	0.378
QSCA	≤ 0.2
QCSA	0.302
QKAA	0.319
QLQA	0.204
SFSC	≤ 0.2
PSTY	≤ 0.2
KYQS	≤ 0.2
AEHP	≤ 0.2
CVMI	≤ 0.2
VVAR	≤ 0.2

Variant	one-hybrid fitness for binding NBS DNA
NSNP	≤ 0.2
SNRD	≤ 0.2
YAHR	≤ 0.2
QTRA	0.712
QAWA	≤ 0.2
QTMA	0.32
QTKA	0.708
QCAA	0.393
QTVA	0.317
QCWA	0.205
QSAA	0.273
QTWA	0.367
NTKA	≤ 0.2
QPAA	≤ 0.2
QTIA	0.224
NGIG	≤ 0.2
PFPE	≤ 0.2
GKAT	≤ 0.2
ATEG	≤ 0.2
TRRP	≤ 0.2
HLQN	≤ 0.2
QTNA	0.505
QPTA	≤ 0.2
QTDA	0.255

Variant	one-hybrid fitness for binding NBS DNA
QCTA	0.326
QKNA	0.378
QLNA	0.219
QTTA	0.399
QINA	0.21
QKDA	≤ 0.2
ISCK	≤ 0.2
MLLV	≤ 0.2
LQRF	≤ 0.2
HHLI	≤ 0.2
LHQS	≤ 0.2
RPNR	≤ 0.2
RIDR	≤ 0.2
RSNH	0.223
RCNR	0.586
RWNR	0.436
RFNR	0.325
RSNR	0.526
RINH	≤ 0.2
RWYR	≤ 0.2
RINR	0.524
RSDR	≤ 0.2
RWDR	≤ 0.2
GSSG	≤ 0.2

Variant	one-hybrid fitness for binding NBS DNA
PGTF	≤ 0.2
LPSK	≤ 0.2
PGGS	≤ 0.2
RQIG	≤ 0.2
MIKI	≤ 0.2
NGIR	≤ 0.2
FGEY	≤ 0.2
RHNR	0.539
RHDR	0.216
RHNN	≤ 0.2
NDST	≤ 0.2
SAPN	≤ 0.2
YTYC	≤ 0.2
DRRR	0.215
QRQR	0.987
NRQR	≤ 0.2
QRRR	1.1
NRYR	≤ 0.2
QRSG	0.339
QRQL	0.255
DRYR	≤ 0.2
QRYR	0.924
NRRR	0.251
QRSF	0.262

Variant	one-hybrid fitness for binding NBS DNA
QRSR	0.997
RCHV	≤ 0.2
LHEL	≤ 0.2
TCPE	≤ 0.2
KYMS	≤ 0.2
QRCR	0.981
QRLR	0.945
QRGR	1.04
QRLF	0.238
DRGR	≤ 0.2
QDCR	≤ 0.2
QRLQ	0.327
DRCR	≤ 0.2
NRGR	≤ 0.2
QRDR	0.679
DAMG	≤ 0.2
RDCF	≤ 0.2
SWLF	≤ 0.2
THYV	≤ 0.2
EPRD	≤ 0.2
AGTM	≤ 0.2
AMGA	≤ 0.2
NRHR	≤ 0.2
QRNR	1.03

Variant	one-hybrid fitness for binding NBS DNA
DRNR	≤ 0.2
DRHR	≤ 0.2
QRHR	1.06
NRNR	≤ 0.2
TTSN	≤ 0.2
DLQW	≤ 0.2
DYWR	≤ 0.2
QHAN	≤ 0.2
QHFR	0.408
QHFN	≤ 0.2
QHFS	≤ 0.2
QHAR	0.523
QHAH	≤ 0.2
GISW	≤ 0.2
ACMF	≤ 0.2
RFMI	≤ 0.2
EHLG	≤ 0.2
SCYH	≤ 0.2
